Experimental data: PubChem BioAssay (NCI)
About 79,000 compounds went through this panel and 15% of them were active in at least one assay; those are over-represented in the sample as a whole. Active and inactive are the calls of the source. Rule as the data show it: active = growth inhibition above about 70%; inactive = the rest.

Assays:
[1] = NCI Yeast Anticancer Drug Screen. Data for the rad50 strain (AID 155);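 also: 0% = growth of vehicle-only cultures of the same strain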; settings: S. cerevisiae rad50 strain growth inhibition; at 50.0 µM; stronger effect = higher value
How it was run: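 Growth of the mutant yeast was measured after compound exposure and referenced to vehicle-treated cultures.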

[2] = NCI Yeast Anticancer Drug Screen. Data for the mec2-1 strain (AID 157); settings: S. cerevisiae mec2-1 strain, at 50.0 µM, stronger effect = higher value
How it was run: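 Cells of the genetically defined mec2-1 yeast strain are incubated with test compound. Inhibition of growth is calculated against vehicle-treated controls.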

[3] = NCI Yeast Anticancer Drug Screen. Data for the sgs1 mgt1 strain (AID 161);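 also: 0% = growth of cultures given vehicle only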; settings: S. cerevisiae sgs1 mgt1 strain, at 50.0 µM, stronger effect = higher value
How it was run: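 Read-out: growth inhibition vs vehicle controls. Cells: mutant yeast strain deficient in DNA damage repair.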

[4] = NCI Yeast Anticancer Drug Screen. Data for the cln2 rad14 strain (AID 165);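 also: 0% = growth equal to vehicle treated cultures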; settings: S. cerevisiae cln2 rad14 strain, at 50.0 µM, stronger effect = higher value
How it was run: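 The screen exposed genetically defined yeast (cln2 rad14) to test compounds and scored growth inhibition relative to vehicle-treated controls.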

[5] = NCI Yeast Anticancer Drug Screen. Data for the bub3 strain (AID 167); settings: S. cerevisiae bub3 mutant strain, at 50.0 µM, stronger effect = higher value
How it was run: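 Whole-cell yeast assay. The mutant strain was incubated with compounds, and growth inhibition was determined by comparison with vehicle-treated cells.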

[6] = NCI Yeast Anticancer Drug Screen. Data for the mlh1 rad18 strain (AID 175); settings: S. cerevisiae mlh1 rad18 strain growth inhibition; at 50.0 µM; stronger effect = higher value
How it was run: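 Compound-treated yeast growth, normalised to vehicle controls. Strain bears defined DNA repair mutations.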

Measured: growth inhibition

O=C(CCC(=O)C1CCC/C1=N/O)Nc1ccc(Cl)cc1 (centres undefined)
inactive: [1] -40.4% | [2] -0.4% | [3] 7.4% | [4] 26.1% | [5] 9.55% | [6] 21.1%

CC1CN1C(=O)Nc1cccc2c(NC(=O)N3CC3C)cccc12 (centres undefined)
inactive: [1] -21.9% | [2] -12.4% | [3] -8.85% | [4] -15.8% | [5] 22.4% | [6] -2.45%

N#CN=C(N(Cc1ccccc1)Cc1ccccc1)N(Cc1ccccc1)Cc1ccccc1
inactive: [1] -3.65% | [2] -12.4% | [3] -18.6% | [4] 20.6% | [5] 12.4% | [6] -14.1%

SC(S)(Cc1ccccc1)Cc1ccccc1
inactive: [1] -6.4% | [2] 2.2% | [3] 16.4% | [4] -9.65% | [5] 35.1% | [6] 1%

O=C(O)/C=C/c1ccccc1Cl
inactive: [1] -9.7% | [2] 10.1% | [3] -1.3% | [4] -25.8% | [5] 0.8% | [6] -9.9%

COc1cccc(-c2nc(SCC(N)=O)[nH]c(=O)c2C#N)c1
inactive: [1] 6.25% | [2] 1.8% | [3] 13.5% | [4] 12% | [5] 17.5% | [6] 14.2%

CC(=O)c1cccc(C(C)=O)n1
inactive: [1] -24.2% | [2] -36.1% | [3] -35.9% | [4] 18.1% | [5] -19.8% | [6] 9.6%

Cc1cc([N+](=O)[O-])cnc1Cl
inactive: [1] -14.1% | [2] -22.2% | [3] -11.6% | [4] -15.9% | [5] 12% | [6] -16.8%

Cc1ccc(S(=O)OCC23CC4CC(CC(C4)C2)C3)cc1 (centres undefined)
inactive: [1] 17.5% | [2] 1.6% | [3] -1.05% | [4] 17.5% | [5] -5.55% | [6] -30.6%

BrCc1ccc(C[P+](c2ccccc2)(c2ccccc2)c2ccccc2)cc1
inactive: [1] 26.3% | [2] 15.3% | [3] 16.2% | [4] 7% | [5] 29.2% | [6] 28.4%

Cc1csc(NNC(=O)Nc2ccccc2)n1
inactive: [1] 36.7% | [2] 14.2% | [3] -35.5% | [4] 18.4% | [5] -8.65% | [6] 7.5%

O=S(O)CCCCCSSCCCCSSCCCCCS(=O)O
inactive: [1] 7.6% | [2] -0.15% | [3] 11.5% | [4] 10.3% | [5] 12.8% | [6] 27.4%

N#C/C(c1nc2ccccc2[nH]1)=c1\s/c(=C(/N)O)c(=N)n1-c1ccccc1
inactive: [1] -31.6% | [2] -26% | [3] -32.4% | [4] -30.1% | [5] -34.1% | [6] -47.6%

CC(=O)C[n+]1ccccc1Oc1ccccc1
inactive: [1] 5.9% | [2] 4.15% | [3] 4.25% | [4] 11.2% | [5] 12.8% | [6] 3.75%

O=S(=O)(Nc1cc(Cl)c(NS(=O)(=O)c2ccccc2)c(S(=O)(=O)c2ccccc2)c1Cl)c1ccccc1
inactive: [1] 58.2% | [2] 62.4% | [5] 65.3% | [6] 65%
active: [3] 73.5% | [4] 71.8%

CC(C)N(C(=O)C12C3C4C5(C(=O)O)C(C1C35I)C42C(=O)O)C(C)C (centres undefined)
inactive: [1] -5.25% | [2] 11.1% | [3] -13.3% | [4] 13.7% | [5] -10.4% | [6] -4.1%

CC(C)C(C)(O)c1ccccc1 (centres undefined)
inactive: [1] -3.15% | [2] -28.8% | [3] 5.35% | [4] -10.9% | [5] 0.35% | [6] 0.9%

O=C1NC2OC(CO)C(O)C(O1)C2O (centres undefined)
inactive: [1] -9.7% | [2] 19.4% | [3] -24.9% | [4] -5% | [5] -28.8% | [6] -25%

CO/N=C(\C([O-])=N\[n+]1cnn(CC(=O)OC(C)(C)C)c1)c1csc(NC(c2ccccc2)(c2ccccc2)c2ccccc2)n1
inactive: [1] 39.5% | [2] 0.75% | [3] 11.1% | [4] 8.3% | [5] 15.3% | [6] -10.1%

N#Cc1c(C#N)c(-c2cccc([N+](=O)[O-])c2)n(-c2ccccc2)c1N
inactive: [1] 15.9% | [2] 15.5% | [3] -35.6% | [4] 2.15% | [5] -16.6% | [6] -16.5%

Cn1c(=S)[nH]c2sc3c(c2c1=O)CCCCC3
inactive: [1] 12.2% | [2] -0.6% | [3] 8.25% | [4] 6.65% | [5] -4.05% | [6] 8.4%

C=CCOc1ccc(S(=O)(=O)c2ccc(OCC=C)cc2)cc1
inactive: [1] 3.55% | [2] -7.9% | [3] -2.55% | [4] -27.7% | [5] 8.2% | [6] -4.35%

O=C(O)CCCCCNC(=O)c1ccccc1
inactive: [1] 18.3% | [2] 14.8% | [3] 16.2% | [4] 6.4% | [5] -8.2% | [6] 22.2%

Cc1nc(-c2ccccc2)ncc1C(O)CN1CCOCC1 (centres undefined)
inactive: [1] 12.8% | [2] 11.2% | [3] 17.4% | [4] 13.7% | [5] -23% | [6] 6.95%

O=C(/C=C/c1ccccc1)N/N=C/c1ccncc1
inactive: [1] 5.2% | [2] 24.9% | [3] 1.6% | [4] -9.2% | [5] -0.45% | [6] 11.3%

O=C(c1ccccc1)C1C(c2ccccc2)N1C(=O)c1ccccc1 (centres undefined)
inactive: [1] 9.8% | [2] 16.4% | [3] 6.35% | [4] -1.3% | [5] 35.6% | [6] 12.9%

COC(=O)C1=C(c2ccccc2)c2ccc3ccccc3c2C1c1ccccc1 (centres undefined)
inactive: [1] 40.1% | [2] -8.25% | [3] 22.9% | [4] 12.4% | [5] 6.15% | [6] 25.2%

C/C(=N/Nc1ccc([N+](=O)[O-])cc1[N+](=O)[O-])c1ccc(Sc2ccc(/C(C)=N/Nc3ccc([N+](=O)[O-])cc3[N+](=O)[O-])cc2)cc1
inactive: [1] -13.2% | [2] -21.1% | [3] -10.3% | [4] -19.4% | [5] -14.9% | [6] -23.4%

Cc1nc2ccc(S(=O)(=O)Nc3ccccn3)cc2c(=O)n1NS(=O)(=O)c1ccccn1
inactive: [1] 42.6% | [2] 12.1% | [3] 12% | [4] 22.8% | [5] -14.2% | [6] 26.4%

CCCCCC(C)(O)CCCCC
inactive: [1] 0.15% | [2] 1.75% | [3] 1.7% | [4] 11.7% | [5] 18.3% | [6] 12%

Nc1ccc(N=Nc2c(S(=O)(=O)O)cc3cc(S(=O)(=O)O)cc(O)c3c2O)cc1
inactive: [1] -30.8% | [2] -16.4% | [3] -29.5% | [4] -23.9% | [5] 6.55% | [6] 10.8%

CC12CCCC=C1C(C)(C)C(O)CC2 (centres undefined)
inactive: [1] 3.45% | [2] 1.7% | [3] 2.95% | [4] 7.3% | [5] -26.8% | [6] 0.8%

CCOC(=O)NC(Nc1ccc(Cl)cn1)(C(F)(F)F)C(F)(F)F
inactive: [1] -25.9% | [2] -12.5% | [3] -52.5% | [4] -25.3% | [5] -21.6% | [6] -76.2%

Cc1cn(C2CC(O)C(CO)O2)c(=O)[nH]c1=S (centres undefined)
inactive: [1] 9.05% | [2] -7.25% | [3] -3.5% | [4] -37.3% | [5] 14.2% | [6] 13.2%

CCCCCCCCCCCCCCCCCCCCC1CC(=O)OC1=O (centres undefined)
inactive: [1] 41.6% | [2] 11.8% | [3] 36.4% | [4] 9.45% | [5] 2.7% | [6] 29.2%

COc1ccc(/C=N/NC(=O)NCCNCCO)cc1
inactive: [1] -16.6% | [2] -31.8% | [3] -32.8% | [4] -13.7% | [5] -39.5% | [6] -17.2%

Cc1cc(NC(=O)NCCCCCCNC(=O)Nc2cc(C)on2)no1
inactive: [1] 4.95% | [2] 1.2% | [3] 1.7% | [4] -7.75% | [5] 14.6% | [6] 0.35%

CCOC(=O)Oc1cc2c(ccn2C)c2c1c1ccccc1n2C(=O)OCC
inactive: [1] 2.25% | [2] -1.8% | [3] -26.6% | [4] 8.9% | [5] 13.6% | [6] 0.4%

O=c1[nH]c2cc(Cl)ccc2nc1/C=C(\O)c1ccc([N+](=O)[O-])cc1
inactive: [1] 25.6% | [2] 21.8% | [3] 37.4% | [4] 7.85% | [5] 6.55% | [6] 54%
